Rows were chosen to be rich in hits. Some 7.9% of all compounds tested hit in one or more screens of this group.
KB-V1 MDR tox = KB-V1 MDR subline cytotoxicity. KB-V1 MDR cells viability, CellTiter-Glo, 72 h. Potency, µM (doses to about 46.1 µM), actives largely listed as cytotoxic. 400,000 tested, 3.4% active. AID 1347076; also: nearly all actives have a fitted effect of over 60% in size
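qHTS viability screen in drug-selected KB-V1 MDR cells: 72 h compound treatment at 37 degrees C, ATP luminescence end point.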
MCF10A rereplic = inducers of DNA re-replication in MCF 10A breast cells; MCF 10A DNA re-replication, Hoechst nuclear intensity, 48 h; Potency, µM (highest dose often 46.1 µM), most hits filed as activators; 350,000 tested, 2.9% active; AID 624296; also: nearly all actives have a fitted effect of over 50% in size
SW480 rerep = DNA re-replication induction in SW480 cells; AID 624297; 340,000 tested, 1.8% active; SW480 DNA re-replication, Hoechst DNA content imaging, 48 h; Potency, µM (doses to about 46.1 µM), actives largely listed as activators; also: nearly all actives have a fitted effect of over 55% in size
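Cells (250 per well) received 23 nL compound or DMSO by pin tool and were kept 48 hr at 37 C, 5% CO2. Nuclei were then stained with Hoechst for 40 min and scanned for DNA content.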
KB-3-1 tox = kills parental KB-3-1 adenocarcinoma cells | Potency, µM (top dose mostly 46.1 µM), actives largely listed as cytotoxic | 400,000 tested, 1.4% active | KB-3-1 viability, CellTiter-Glo ATP luminescence, 72 h; also: nearly all actives have a fitted effect of over 60% in size
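KB-3-1 cells, DMEM (no phenol red) + 10% FBS; compound by pin transfer, 72 h, 37 °C. Readout: CellTiter-Glo luminescence after 10 min. Data normalized, curve-fitted.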
HT1080NT lethal = kills 2HG-producing HT-1080-NT fibrosarcoma cells; 360,000 tested, 1.6% active; AID 686970; Potency, µM (doses to about 46.1 µM), actives largely listed as cytotoxic; HT-1080-NT fibrosarcoma viability, CellTiter-Glo ATP luminescence, 48 h;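 also: NT is the 2HG producing partner of a matched IDH1 knockdown line; nearly all actives have a fitted effect of over 55% in size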
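Luminescent CellTiter-Glo readout after 48 hours of compound exposure at 37 degrees C defined viability of HT-1080-NT cells. Activity was normalized to DMSO wells and cell-free media wells; concentration-response curves were fitted and assigned curve classes.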
HT1080 IDH1KD tx = HT-1080 IDH1 knockdown cell toxicity (counter line). HT-1080 IDH1 knockdown viability, ATP luminescence, 48 h. Potency, µM (series often up to 46.1 µM), hits mostly cytotoxic. 360,000 tested, 2% active
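Cytotoxicity counter-line: IDH1KD HT-1080, 48 h, CellTiter-Glo. Curves classed by r2, magnitude and activity.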
Of the large screens only hits and unclear results are named; the others gave an inactive call. Calls follow the shape of the dose curve; as a rule, active = well fitted curve in the direction sought with a large enough effect; inconclusive = small, poorly fitted or top-dose-only effect, or another doubt; inactive = no such curve, though single readings can be large; an effect the other way counts as inactive or inconclusive.

COc1cc(OC)c(/C=C/c2ccc3ccccc3n2)c(OC)c1	KB-3-1 tox 0.52µM (no result: MCF10A rereplic, SW480 rerep, HT1080NT lethal, HT1080 IDH1KD tx)
CC(=O)Oc1ccc(/C=N/NC2=NS(=O)(=O)c3ccccc32)cc1	none
O=C1c2oc3ccccc3c(=O)c2C(c2cccnc2)N1Cc1ccco1 (stereo not given)	KB-V1 MDR tox 7.3µM
CCOC(=O)N1CCN(c2ncnc3c2[nH]c2ccc(OC)cc23)CC1	KB-V1 MDR tox 15µM
CCCCCC1CC(=O)N(Cc2ccccc2)C(=O)N1 (stereo not given)	none
CC(=O)COc1cccc2ccc(/C=C/c3ccc(Br)s3)nc12	MCF10A rereplic 18µM
COc1ccc(C(=O)/C=C2/c3ccccc3CC(C)(C)N2C)cc1	MCF10A rereplic inconclusive, SW480 rerep inconclusive, HT1080NT lethal 6.3µM, HT1080 IDH1KD tx 6.3µM
c1ccc(-n2cnc3cc(NCc4ccncc4)ccc32)cc1	MCF10A rereplic inconclusive, SW480 rerep inconclusive
COc1ccc(C(=O)N2CCOC2CNC(=O)C(=O)NCc2ccc(Cl)cc2)cc1 (stereo not given)	KB-V1 MDR tox 23µM
Cc1ccccc1N1CC(C(=O)Nc2nnc(SCc3cccnc3)s2)CC1=O (stereo not given)	SW480 rerep inconclusive
COc1ccc(OC)c(NC2=NC3(CCCC3)N=C(N)N2)c1	KB-3-1 tox inconclusive
Cc1c(C(=O)Nc2ccc(S(=O)(=O)N(C)C3CCN(C)CC3)cc2)oc2ccccc12	KB-V1 MDR tox 21µM, MCF10A rereplic inconclusive, SW480 rerep inconclusive
c1ccc(CNCCCNCCCCNCCCNCc2ccccc2)cc1	KB-V1 MDR tox inconclusive, MCF10A rereplic 6.5µM, SW480 rerep inconclusive, KB-3-1 tox inconclusive, HT1080NT lethal inconclusive, HT1080 IDH1KD tx 5.2µM
CN(C)c1oc(/C=C/c2ccccc2)nc1C#N	KB-V1 MDR tox inconclusive, MCF10A rereplic inconclusive, SW480 rerep 14.6µM
CCOC(=O)C1=C(C)N=c2sc(=Cc3cc(Cl)c(OCC(=O)O)c(Cl)c3)c(=O)n2C1c1cccc(OC)c1 (stereo not given)	HT1080NT lethal 25.9µM, HT1080 IDH1KD tx 20.6µM (no result: MCF10A rereplic, SW480 rerep)
COc1ccccc1Nc1ncnc2c1cnn2-c1cccc(C)c1	MCF10A rereplic inconclusive
COc1ccc(N/C=C2/Sc3ccccc3NC2=O)cc1	none
O=C(Nc1ccncc1)c1sc2ccccc2c1Cl	KB-V1 MDR tox 8.2µM
Cc1cc(-c2nnc(SCC(=O)Nc3nc(-c4ccc(Cl)cc4)cs3)o2)no1	HT1080NT lethal inconclusive
COc1ccc(C#Cc2c(-c3ccccc3)n(C)c3ccccc23)cc1	MCF10A rereplic inconclusive, SW480 rerep inconclusive, KB-3-1 tox inconclusive, HT1080NT lethal inconclusive, HT1080 IDH1KD tx inconclusive
Cc1c(C(=O)O)cccc1-n1c(C)cc(/C=N/Nc2ccc([N+](=O)[O-])cn2)c1C	none
CC(C)CN(C(=O)CN(C)S(=O)(=O)c1ccc(Cl)cc1)C1CCS(=O)(=O)C1 (stereo not given)	none
O=C(O)c1[nH]c2ccccc2c1C(c1cc(Cl)cc([N+](=O)[O-])c1O)c1c(C(=O)O)[nH]c2ccccc12	none
O=C(COC(=O)c1ccc2ncsc2c1)Nc1ccccc1Br	none
COc1cc(C(C)=O)ccc1Oc1ncnc2c1cnn2-c1ccccc1	KB-V1 MDR tox 14.6µM
Cn1c(=O)[nH]c(=O)c2c1nc(SCC(=O)O)n2Cc1ccccc1	none
CCS(=O)(=O)N1CCC(C(=O)N2CCc3ccccc3C2)CC1	KB-V1 MDR tox 13µM
Cc1ccc2c(COC(=O)c3ccccc3Cl)cc(=O)oc2c1	none
CCCCC1CC2=C(C(=O)OC(C)(C)O2)C(c2cccc3ccccc23)O1 (stereo not given)	HT1080NT lethal inconclusive, HT1080 IDH1KD tx inconclusive (no result: MCF10A rereplic, SW480 rerep)
O=C(COc1ccc(N2C(=O)c3ccccc3C2=O)cc1)c1ccccc1	none
CN1CCN(c2ccc(NC(=O)COc3cccc4ccccc34)cc2)CC1	HT1080NT lethal inconclusive
CN(CC1COc2ccccc2O1)C(=O)c1cccc(S(=O)(=O)N2CCCC2)c1 (stereo not given)	KB-V1 MDR tox 8.2µM, HT1080 IDH1KD tx inconclusive
CCOC(=O)C(C(=O)OCC)C(Nc1ccccc1)c1ccccc1 (stereo not given)	MCF10A rereplic 21µM, HT1080NT lethal inconclusive, HT1080 IDH1KD tx inconclusive
CCCCNC(=O)c1cccc(S(=O)(=O)N2CC3(C)CC2CC(C)(C)C3)c1 (stereo not given)	none
Cn1ccc2c(N3c4ccccc4CCc4ccccc43)cc3c(c21)C1CCC3O1 (stereo not given)	KB-V1 MDR tox inconclusive, HT1080NT lethal inconclusive, HT1080 IDH1KD tx 18µM (no result: MCF10A rereplic, SW480 rerep)
COc1cc(NC(=O)NCC2CCN(Cc3ccccc3F)CC2)cc(OC)c1	HT1080NT lethal inconclusive
COc1cc2c(cc1OC)C(c1c(Cl)cccc1Cl)NC(=O)C2 (stereo not given)	none
Cc1nc(N2CCN(Cc3ccccc3)CC2)nc2c1C(=O)CC(C)C2 (stereo not given)	KB-V1 MDR tox 21µM
Cc1ccc(-c2cn3nc(-c4ccccc4)c(-c4ccccc4)nc3n2)cc1	MCF10A rereplic inconclusive, SW480 rerep 18.4µM
CCCC(=O)Nc1nc2ccc(S(=O)(=O)N3CCCCC3)cc2s1	KB-V1 MDR tox inconclusive, MCF10A rereplic inconclusive, SW480 rerep 3.7µM, KB-3-1 tox 13µM, HT1080NT lethal inconclusive, HT1080 IDH1KD tx 4.1µM
O=C(C=Cc1ccc2c(c1)OCO2)c1ccccc1	MCF10A rereplic 18.4µM, SW480 rerep inconclusive, HT1080NT lethal inconclusive, HT1080 IDH1KD tx 16.4µM
O=C(COc1ccc(Br)cc1)N1CCc2ccccc21	none
CC(=O)c1cc(CN2C(=O)CCC2=O)cs1	none
Cc1nc(C(F)(F)F)ccc1C(=O)NCC(O)c1ccccc1 (stereo not given)	none
CN(C)c1ccc(-c2cc3ccccc3c(=O)o2)cc1	MCF10A rereplic 15µM, SW480 rerep 13µM
O=C(CSc1cccc2cccnc12)N/N=C/c1ccncc1	SW480 rerep 1.84µM
Cc1c(C(=O)C(=O)N2CC=C(c3ccccc3)CC2)c2ccccc2n1C	KB-V1 MDR tox 3.7µM, MCF10A rereplic 2.3µM, SW480 rerep 7.3µM, KB-3-1 tox 2.9µM, HT1080NT lethal 2.6µM, HT1080 IDH1KD tx 2.3µM
CC(=O)N1CCCc2cc(S(=O)(=O)N3CCC(C(=O)Nc4ccc(C)cc4Cl)CC3)ccc21	none (no result: MCF10A rereplic, SW480 rerep, HT1080NT lethal, HT1080 IDH1KD tx)
COc1cccc(Nc2nc3ccc(C(=O)c4ccccc4)cc3n3cnnc23)c1	MCF10A rereplic 9.2µM, SW480 rerep 18.4µM

Screens from PubChem.
